In the supplement of paper PMC6555819:

Tested on: VDR:RXRa (NR concentration 270 nM, RXRa partner concentration 90 nM)
Experiment: PBM binding z-score (relative to random genomic background probes); higher = stronger binding; sequences stand for … in GC…GCGATTGACAGCGTAGAATGAAGG
Procedure: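 Protein-binding microarray (Agilent 4x180K custom design, double-stranded 60-nt probes: 5' GC cap, 34-nt variable region, 24-nt constant primer region; full probe sequence given). Purified or IVT nuclear receptor:RXRα heterodimers (3:1 NR:RXRα, mostly 270:90 nM) or homodimers were incubated for 1 h in PBS with 2% milk and no ligand, then detected with Alexa488 antibodies. Fluorescence from o1-orientation probes (~5 replicates averaged) was converted to z-scores against 500 random hg19 background probes. Variable regions are seed direct-repeat (DR0–DR5) sites, all their single-nucleotide variants and half-site ablations.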

Row | Sequence | PBM binding z-score
1 | TCATATAGGTAAACAGCTGAAAGTCCGTAAGTTA | 1.06
2 | TCTTGTAGATCAGCAGGTTAAGAAAGCTGGCCAA | 0.357
3 | CGAACTAGGTCAAGGACAGTTAATCTCCGCACGC | 1.6
4 | CCTGCTAGGTCATGGTTAGCTAATCTACAGTATG | 1.39
5 | ATCTCTAGGTAAAAGTTCAGTGATTCCCGAGGAT | 1.05
6 | TGTCACAGTTCAAAGGTAACGTAAGTATCCACAC | 3.28
7 | AACTCTAGGTAAAGTTCAGTGAAAGATCGATAGA | 1.15
8 | ACAGACGGGTGAGTGAAGGTAACTCAGCTGGACG | -0.422
9 | CCTTACGGGTCACGAGGTTAAAGCACGACGAGCG | 5.59
10 | ATCTCTAGGTAAGACTCAGTTCACTGAAGAACGC | 1.74
11 | ATCTCTAGGTAACCACGTTCAGTGAATGCCGAAC | 0.175
12 | CGAACTAGGTCATCCAGCACAGTGAATACATTGA | 2.34
13 | CGTCCAAGGTCAGCTGGTCAGTGAAAGCGACGTG | 2.66
14 | ATCGAAAGGACGACGAGGTGAGTATACACCGTTT | 0.0992
15 | ATCTATAGGTAAAAGTTCAGTGAATCCCGAGGAT | 1.28
16 | AGAACGAGGGCAATGAGTTGATAGCGCGGGTGGC | 5.04
17 | TCATATAGGGAAACAGGTGAAAGTCCGTAAGTTA | 0.918
18 | CCTGCTATGTCAATGGTCAGCTAAAGCAGCTCGC | -0.397
19 | TCTCGGAGGACACGAAAGGTCAGAGGTCGACATC | 4.52
20 | TCTGCTAGGTCAAAGATGGTCAGCTAATCTGCTA | 1.68

Row | Sequence | PBM binding z-score
21 | ATATGTAGGCTAGCTGGGGTCATTCAGACTAGGC | 4.77
22 | TCAGATAGGTAAATGCTAGGTGAAAGTCCGATCT | 0.407
23 | CCTACTGGGCCAAGAAAGGTCATTGATTCAGTGA | 3.68
24 | GCTTACGGGTCAAATGTTATAGCATGAATAGAAT | 3.64
25 | CAGCCTAGGTCAGGGCCATTATAGGAGGAACGTT | 0.399
26 | TAGCCTGGGTCATTCAGGGGCCAGTATAGAAAGC | 2.82
27 | ATCTCTAGGTAACAGGTTCAGTGAAAGAGAGGAC | 1.95
28 | TGAATGAGGTTAAAGATCAGGGAGCGTGGCGTCG | 1.74
29 | ACTATTAGTTGAGATGAGGGCAACCGATAGGTTG | 0.654
30 | CCTATTAGTTGACCATAAGGGCAACCGGAGCTCG | 0.682
31 | AGAACGAGGGCAATGAGTTGTTAGCACGGGTGGC | 4.09
32 | CCTCCTAGGTCATGGTCAGCTAATCTACAGTATG | 1.93
33 | CATACAGGGTCAACTAGGCCAGAGTAGGGACGGC | 5.1
34 | ACTAACAGGCCAAGTTTGGGTCACTCAAACAAAG | 0.973
35 | TCTATTAGTTGAGTAGGGCAACCGAAACAGCGGA | -0.07
36 | ACTAGCAGGACAAGTTTGGGTCACTCAAACAAAG | 0.698
37 | GCAGACAGGTGAAACGCAGGTAAGTCAGGGTGGC | -0.562
38 | TCTTGTAGATCAATGGAGGTTAAGAAAGTGCGCT | 1.38
39 | CGAACTAGGTCATCCAGGACAGTGACTACATTGA | 4.29
40 | CCTACTGGGCCATTCAGCGGTCATTGATCATATG | -0.109
